# The source made the active and inactive calls. Calls follow the shape of the dose curve; as a rule, active = well fitted activation curve with a large enough effect; inconclusive = small, poorly fitted or top-dose-only effect; inactive = flat fitted curve, though single readings scatter.
# Assay: Confirmation and Secondary Assay for Modulators of Hemoglobin Beta Chain Splicing at IVS2 705 locus (AID 930)
# Conditions: HeLa EGFP-705 splicing reporter, GFP fluorescence, 48 h; series mostly up to 38.3 µM
# From the text: NIH Chemical Genomics Center [NCGC] NIH Molecular Libraries Screening Centers Network [MLSCN] MLSCN Grant: 1 X01 MH080684-01 PI Name: Dr. Ryszard Kole NCGC Assay Overview: Modulation of Alternative Splicing as Therapy Abnormal splicing is associated with a number of diseases, including cancer and genetic diseases such as cystic fibrosis, muscular dystrophy and beta-thalassemia. Alteration of disease associated splicing patterns provides a promising target for treatment. […] Mutations in the second intron of the b-globin gene at positions 654 or 705 are clinically relevant and cause mis-splicing which results in an out of frame gene product. […] EGFP-705 HeLa Cells as screen system. HeLa cell lines were stably transfected with a construct in which the EGFP (enhanced green fluorescent protein) cDNA was interrupted by the second intron of the beta-globin gene (IVS2-705). The ISV2 intron contains mutations which cause mis-splicing of EGFP and premature termination of EGFP which results in a nonfluorescent protein product. […] Expression of the transgene was driven by the CMV promoter. We concluded that a low molecular weight compound, which restored correct splicing of intron 2 would also generate functional EGFP protein, resulting in a fluorescent signal. Thus, the HeLa cells that express the EGFP-705 construct can be used for validation of splice site specificity of compounds identified in primary screening of the ISV2 654 construct.
# NCGC Assay Protocol Summary: Confirmatory Screening. Freshly thawed HeLa EGFP-705 cells were seeded in 5 ul of optimem media (Invitrogen) containing 2 % fetal calf serum (Hyclone) and 1x penicillin/streptomycin (Invitrogen) at a concentration of 500 cells per well in 1536-well plates. Cells were incubated overnight at 37C in 5% CO2. The next day, cells were treated with DMSO, 500 nM antisense ISV2 654 PNA control oligo, or library compound and allowed to grow at 37C in 5% CO2 for 2 days. The PNA oligo blocked the mutation site in the intron and allowed proper (wild type) splicing to occur, resulting in full length EGFP expression and also allowed for optimization of the assay parameters. Plates were read in the Acumen Explorer (TTP Labtech) using 488 nm laser excitation and 500-520 nm emission PMT filter in a 1 x 8 uM capture mode. Fluorescnet objects ranging in size from 5 to 250 uM were measured and the total peak GFP intensity for each well was used for data analysis. Keywords: Thalassemia, beta-thalassemia, beta-globin, EGFP, ISV2 654, ISV2 705, SSO, PNA, antisense, splicing, MLSMR, MLSCN, NIH Roadmap, qHTS, NCGC
row,Compound,outcome
1,Cc1cccc(CNc2nc(-c3cccnc3)nc3ccccc23)c1,inactive
2,N[C@@H](Cc1ccccc1)C(=O)O,inactive
3,CN(C)c1ccc(-c2nc(Nc3ccncc3)c3ccccc3n2)cc1,inactive
4,CNc1ncncc1-c1ccc(C(=O)N(C)C)cc1,inactive
5,CN(C)Cc1ccccc1-c1ccc2ncnc(NC3CCNCC3)c2c1,inactive
6,COc1ccccc1-c1nc(NCc2ccccc2)c2ccccc2n1,inactive
7,CN(C)c1ccc(-c2cc(NCc3ccccc3)ncn2)cc1,inactive
8,CN(C)c1ccc(-c2nc(N3CCNCC3)c3ccccc3n2)cc1,inactive
9,COc1ccc(CNc2nc(-c3ccccc3OC)nc3ccccc23)c(OC)c1,inactive
10,Cc1cccc(CNc2nc(-c3ccc(C(=O)N(C)C)cc3)nc3ccccc23)c1,inactive
11,Cc1cnc(CNc2nc(-c3cccnc3)nc3ccccc23)cn1,inactive
12,Nc1nc(Cl)nc2c1ncn2[C@@H]1O[C@@H](CO)[C@@H](O)[C@H]1O,inactive
13,Cc1cccc(CNc2ncnc3ccc(-c4ccc(C(=O)N(C)C)cc4)cc23)c1,inactive
14,N=c1ccn2c(n1)O[C@@H]1[C@@H](O)[C@H](CO)O[C@H]12,inactive
15,CN(C)C(=O)c1ccc(-c2nc(Nc3ccc(F)cc3)c3ccccc3n2)cc1,inactive
16,COc1ccccc1-c1ccc2ncnc(NCc3cccnc3)c2c1,inactive
17,CN(C)C(=O)c1ccc(-c2nc(Nc3ccncc3)c3ccccc3n2)cc1,inactive
18,CS(=O)(=O)Nc1cccc(-c2nc(NCc3cccnc3)c3ccccc3n2)c1,inactive
